# Measurements as given in PubChem BioAssay (NCI).
# This is part of a sample that, as a whole, favours compounds with a hit. Of some 83,000 tested, about 20% had one in any assay.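 Single-dose data. Exposure time 48 hours. Values below 10 considered active.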 A number with no mark means an inactive call. Calls of active or inactive are those of the source.
# System: HL-60(TB) leukemia
# Assay: NCI-60 one-dose screen, 48 h (100 = growth as untreated, 0 = no growth, -100 = all killed)
# Details: 10 µM unless noted
row,SMILES,growth
1,O=CN1N=C(c2ccc(F)cc2)CC1c1cccc(Nc2ccnc3cc(C(F)(F)F)ccc23)c1 (configuration not stated),8.69% (active)
2,C=CC(=O)N(C)[C@H]1C[C@H]2OC(C)(C1OC)n1c3ccccc3c3c4c(c5c6ccccc6n2c5c31)C(=O)NC4 (some centres not stated),-11.2% (active)
3,COc1ccc(NCc2cn(-c3ccc(C(=O)O)cc3)nc2-c2ccc(C(=O)O)cc2)cc1C(F)(F)F,118%
4,COC(=O)CC[C@@H]1O[C@@H](c2ccc(F)cc2)[C@@H](O)[C@H]1O,113%
5,N#Cc1c(-c2ccc(Cl)cc2)nc(NN2C(=O)c3ccccc3C2=O)nc1N1CCOCC1,99.8%
6,CCN1C(=O)N(CC)C2Nn3c(s/c(=C4\C(=O)N(C(C)C)c5ccccc54)c3=O)=NC21 (configuration not stated),6.28% (active)
7,C=C1C(=O)O[C@H]2[C@H]1CC/C(COC(=O)NCCOCCOCC(=O)Nc1ccc(OC)c(C(N)=O)c1O)=C\CC[C@@]1(C)O[C@@H]21,-6.3% (active)
8,CC(C)(CNC1CCCCC1)OC(=O)c1ccccc1,95.3%
9,CCOC(=O)COc1c(C)cc(SSc2cc(C)c(OCC(=O)OCC)c(C)c2)cc1C,88.5%
10,CCc1ccc(-c2ccc(Nc3ccccc3)nn2)cc1S(N)(=O)=O,47.4%
11,CC(=O)N1N=C(c2ccc3c(c2)OCO3)CC1c1c(C)nn(-c2ccccc2)c1N(C)Cc1ccccc1 (configuration not stated),85.6%
12,C=C1C(=O)O[C@H]2[C@H]1CC/C(COC(=O)n1ccnc1)=C\CC[C@@]1(C)O[C@@H]21,64.3%
13,CCOCCC(=O)O,106%
14,Cc1nc2nc(SCC(=O)O)[nH]c2c(=O)[nH]1,94.7%
15,COc1cc(C2CC(c3ccc(Nc4nc(NCCO)nc(NCCO)n4)cc3)=NN2c2cc(Cl)cc(Cl)c2)cc(OC)c1OC (configuration not stated),-5.04% (active)
16,N=C(N)c1ccc(-c2ccc(-c3ccccc3)s2)cc1F,-73.1% (active)
17,C=C1c2c(C)nn(-c3ccc(S(N)(=O)=O)cc3)c2N(C)C23CC1C1(C)c4c(C)nn(-c5ccc(S(N)(=O)=O)cc5)c4N(C)C(C)(CC12)C3 (configuration not stated),8.58% (active)
18,CC1(C)OC2[C@@H](CNC(=O)NC(=O)NC(=O)CI)O[C@@H](n3cnc4c(NC(=O)Nc5ccccc5)ncnc43)[C@H]2O1 (some centres not stated),77.2%
19,O=c1oc2ccc(I)cc2c(=O)n1-c1ccc(Br)cc1F,-27.8% (active)

row,SMILES,growth
1,Cc1nn(-c2ccc(Br)cc2)c2nc3[nH]c(=O)[nH]c(=O)c3nc12,120%
2,N=C(N)c1ccc(-c2ccc(-c3ccc(Cl)c(Cl)c3)s2)nc1,-43.9% (active)
3,COc1ccc(-c2ccccc2)cc1-c1c(Nc2cc(Cl)cc(Cl)c2O)c(=O)c1=O,-29.8% (active)
4,O=C1CN(CO)C(=O)CN1CO,107%
5,O=C(CCCSc1nc(-c2ccc(Cl)cc2)cc(-c2ccc(Cl)cc2)n1)NO,-25.4% (active)
6,CCCOc1ccc(-c2nc(-c3ccc(N)cc3)cs2)cc1,56.7%
7,c1ccc2c(c1)oc1cc3c(cc12)nnc1cccn13,108%
8,Cc1ccc(NC(=S)N2CCOCC2)cc1C,103%
9,Cc1csc(-c2ccc3c(c2)COC3(CCCN(C)C)c2ccc(F)cc2)c1 (configuration not stated),-47.9% (active)
10,O=C(Cn1ccnc1)Nc1ccc(-c2nc3ccccc3s2)cc1,77.3%
11,CC[C@H](C)[C@@H](C(=O)OC)n1cc(CNC(=O)[C@@H](Cc2ccccc2)NC(=O)OCc2ccccc2)nn1,104%
12,CC1(C)CCC[C@]23C(=O)O[C@](O)(C(=O)C4=C[C@@](C)(/C=C/CCCc5ccc6ccc7cccc8ccc5c6c78)CC[C@@]42O)[C@@H]13,-18.3% (active)
13,COc1ccc(C(=O)COc2cccc(/C=C3\Cc4ccccc4C3=O)c2)cc1,73.4%
14,CCC(CC)n1c(C)cc(=O)n1C(CC)CC,88%
15,O=S(=O)(Nc1cc(F)cc(Cl)c1)c1ccc(-c2cnc(C3CC3)o2)cc1,7.71% (active)
16,O=[N+]([O-])c1cc([N+](=O)[O-])c(N2CCCC2)cc1NN=C(c1ccc(O)cc1)c1ccc(O)cc1,122%
17,O=C(NCc1ccc2c(c1)OCO2)NCC1CCCC(CNC(=O)NCc2ccc3c(c2)OCO3)C1 (configuration not stated),108%
18,CCCCn1c(Cc2ccc(Cl)cc2)nc2cc(OC)c(OC)cc2c1=O,53.7%
